The results in this text go back to the supplement of paper PMC11417369.

± gives the standard deviation of the averaged measurements. In all, about 25,000 sequences were measured (“ln(normalized median fluorescence intensity)”: median about 10, highest 2% from about 12 on). The list comes from a sample in which the highest values are over-represented; it also holds similar and randomly drawn sequences.

This assay concerns PfAP2-G AP2 domain (GST-tagged). The assay can be described thus: gcPBM binding intensity (ln(normalized median fluorescence intensity)); higher = stronger DNA binding. Put shortly: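 Plasmodium falciparum DNA-binding domains carrying a GST tag were expressed in E. coli and applied for 1 h, at about 25 μg on average, to an Agilent 4 × 180k array. The array held primer-extended double-stranded 36-bp intergenic genomic probes together with negative controls, and binding took place in 1× PBS with 1% milk, 0.2 mg/ml BSA, 0.5% salmon testes DNA and 0.03% Triton X-100. An Alexa488 anti-GST antibody detected bound protein, and the array was scanned at 488 nm. Binding intensity is taken as the highest Masliner-normalised natural-log median intensity across replicate spots of either probe orientation.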
Turning to “TAATTATTTCGTATATTTGAATGGTACATGCTTATA [CACACA_negctrl_site1178]”, the “gcPBM binding intensity (ln)” value amounted to 10.7 ± 0.6. For “TATTATATATAATATTGTACATTAAAATATTAAAGA [XGTACX_site3698]” the value was 10.9 ± 0.67; for “TATAATAATAATTATTGTACGATTAGGTTAATTCAT [XGTACX_site1984]”, 11.1 ± 0.7. “AAAATGTGCCCACGCGTACACACAAAAAAAGAAAAA [CACACA_site2004]”: the “gcPBM binding intensity (ln)” value worked out at 11.6 ± 0.79. Under “TTAATCTTTCCTACATGTACACACAGAAAAAAAAAA [XGTACX_site5213]” stands 11.5 ± 1; under “ATAAAAAAAATAAAAAGTACAAAAAAAAAAAATGGA [XGTACX_site136]”, 11.3 ± 0.71. For “TTTATACTTTCAAAATGTACATATATATATATATAT [XGTACX_site6241]” the value was 11.1 ± 0.63; for “ATTTTTTAAATGAGGCGTACACAAAAATATAATTAC [XGTACX_site7087]”, 11.7 ± 1.1. Under “AAAATTAAAAAGAACACACAAATATATCTATAATAA [CACACA_site7660]” stands 9.81 ± 0.26; under “TATATATTATATATATGTACATAATTCCATGTTTAG [XGTACX_site3943]”, 11.2 ± 0.81; under “ATAATTATATATTTATGTACGCATAAATATTTATAT [XGTACX_site5765]”, 11.5 ± 1.2. In the case of “GTGTAATATGAAATGTGTACACACGCACACACAAAA [XGTACX_site6180]”, the “gcPBM binding intensity (ln)” value was found to be 11.7 ± 1.1. Consider “AATGTTTATTTTGTTTGTACATAAAATGAATAAAAT [XGTACX_site1456]”, for which the “gcPBM binding intensity (ln)” value came to 11.1 ± 0.77. Under “TATGAGAACAAACATTGTACAATAAAAAGTAGATAT [XGTACX_site920]” stands 11.2 ± 0.35; under “CTTTTTTTTTAAAAATGTACACATTTTTGAAAATAC [XGTACX_site3127]”, 11.4 ± 0.84.

Consider “TTAAAAGATATTACATGTACATATTCAATATATGTA [XGTACX_site5895]”, for which the “gcPBM binding intensity (ln)” value turned out to be 11.1 ± 0.69. Consider “TTTAAACCTTAATATTGTACGCAAAAAAAAAAAGAA [XGTACX_site3757]”, for which the “gcPBM binding intensity (ln)” value is 11.6 ± 1. For “TTGGTGGATAAATTTACACACAATAATTTTCGTTCA [CACACA_site467]” the value was 10 ± 0.14.

In the case of “TAATTTAAAAATATAAATGTTTCACTTATATATTTT [TGCATGCA_negctrl_site399]”, the “gcPBM binding intensity (ln)” value worked out at 9.41 ± 0.27. Under “TCTTTTTGTTCGTGTACACACATGAAATTTATAAAA [CACACA_site1619]” stands 11.8 ± 1.1; under “ATTTATATTTATAAATGTACACATATATATTTCATT [XGTACX_site2723]”, 11.2 ± 0.63.

As to “TACGAATTAAAAAAGAGTACAAATAAAATATCTACA [XGTACX_site7412]”, the “gcPBM binding intensity (ln)” value stood at 11.3 ± 0.84.

As to “TATATAAAAAGTAATTGTACATATATATATATATAT [XGTACX_site7953]”, the “gcPBM binding intensity (ln)” value amounted to 10.9 ± 0.68. Regarding “CATACACCCATACATACACACATACATATATATATA [CACACA_site8591]”, the “gcPBM binding intensity (ln)” value worked out at 10.2 ± 0.11. For “ATTTTTTAAAATATTTGTACATATATAATGCATATA [XGTACX_site7026]” the value was 11 ± 0.64; for “GTATATTTTTAAAGGTGTACTTTTTTTTTTTTTTTT [XGTACX_site721]”, 11.8 ± 1.1; for “TATATAATATATTTATGTACGTATTTAAAAATTTAT [XGTACX_site160]”, 11.6 ± 0.98. For “CAACACTTATTGAAACGTACGCATATAGTTTCTTTT [XGTACX_site8960]” the value was 11 ± 0.55; for “TAGGTGTTAAAAAATACACACACAAAAAAAAAAAAA [CACACA_site7927]”, 9.93 ± 0.45. For “TATATACAAATATGTACACACATTACAGATGTACAT [CACACA_site6586]” the value was 11.8 ± 0.82; for “TATCTGTATATGTGTACACATATTCTTAACTCACGC [CACACA_site4255]”, 11.7 ± 1. For “AAGGAAATATAATATACACACATAAGTGTACTTATA [CACACA_site4030]”, the “gcPBM binding intensity (ln)” value came out at 11.6 ± 1.1. Under “CATCTTATATAATCATGTACATATAGAGACTTCTTT [XGTACX_site7685]” stands 11.1 ± 0.63; under “TACATTGTATACATATGTACACATATATATATATAT [XGTACX_site6174]”, 11.5 ± 0.71. For the sequence “AAACGATTACTGTGTACACACATAGTTATAAACATA [CACACA_site5195]”, the “gcPBM binding intensity (ln)” value was 11.5 ± 0.72.

Take “TAATAAATAAAATAGAGTACAGGGATTTCATTAAAT [XGTACX_site8979]”: the “gcPBM binding intensity (ln)” value was determined as 11.4 ± 0.82. For “TCTATTAATTAATATACACACATTAGATATAAATAT [CACACA_site7241]” the value was 9.945 ± 0.092; for “ATATAATAGAAGTGTACACACATATTTATGGGTGTA [CACACA_site5686]”, 11.5 ± 0.91. Under “TATGCTATTATATATGTACACACCAATTTATTTATA [CACACA_site3918]” stands 11.3 ± 0.74. Under “AAAATAATGTTTATATGTACATATATATATATATAT [XGTACX_site8815]” stands 11 ± 0.57; under “CTTAGGTGTTCATAGAGTACAAATAAAAAAATAAGA [XGTACX_site2294]”, 11.3 ± 0.95.

As to “AAATAGTTAAAAAGGCGTACACATAAATAAATAAAT [XGTACX_site2096]”, the “gcPBM binding intensity (ln)” value was found to be 11.7 ± 0.81. Under “ATATTATCACAAGGTGGTACACAAAAAAAAAAAAAA [XGTACX_site8224]” stands 11.4 ± 0.95. For the sequence “GTACAAATGTTGTGTATATATACACACATACATATA [XGTACX_negctrl_site276]”, the “gcPBM binding intensity (ln)” value was 10.9 ± 0.46.

Regarding “AACATTATTTTGTGTACACATTCGGTTATATTATAT [CACACA_site5628]”, the “gcPBM binding intensity (ln)” value was determined as 11.8 ± 1.
